In PubChem BioAssay AID1159580 (chemical genetic matrix, 2015):
The whole screen tested about 5,500 compounds, of which about 2,000 (36%) were called active. Roughly 18% stayed inconclusive and do not appear here. Rule as the data show it: active = normalized growth mostly below about 0.91 (no sharp cut-off); inconclusive = no clear call, values can overlap the other calls; inactive = mostly above about 0.92. This is one part of the list.

Assay: chemical genetic growth profiling, strain panel (AID 1159580);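 also: tested at 20 µM; growth read once vehicle control cultures reached saturation at 30 °C; 1 = growth at the plate median or of vehicle wells; lower values mean less growth of the strain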
Details: S. cerevisiae deletion strains, growth OD

Measured: normalized growth

N[C@@H](Cn1oc(=O)[nH]c1=O)C(=O)O
inactive: locus YAL013W, strain DEP1, hits give low values 1.01 | locus YAL040C, strain CLN3, hits give low values 0.975 | locus YCL061C, strain MRC1 (second series), hits give low values 0.991 | locus YDR150W, strain NUM1, hits give low values 0.996 | locus YDR363W, strain ESC2, hits give low values 0.968 | locus YER002W, strain NOP16, hits give low values 0.979 | locus YGR078C, strain PAC10, hits give low values 0.979 | locus YMR263W, strain SAP30, hits give low values 1.01 | locus YMR307W, strain GAS1, hits give low values 1.02 | locus YNL153C, strain GIM3, hits give low values 0.996 | locus YNL175C, strain NOP13, hits give low values 0.99 | locus YNL197C, strain WHI3, hits give low values 0.972 | locus YNL224C, strain SQS1, hits give low values 0.989 | locus YOR083W, strain WHI5 (second series), hits give low values 0.961
